# Assay results from PubChem BioAssay (NCATS).
# Records with an inconclusive call do not appear. Values without a mark were called inactive. Calls of active or inactive are those of the source. Calls follow the shape of the dose curve; as a rule, active = well fitted cell-killing curve with a large enough effect; inconclusive = small, poorly fitted or top-dose-only effect, or effect the other way; inactive = no such curve, though single readings can be large or run the other way.
# Assay: Quantitative High-Throughput drug screen in 47 multiple myeloma cell lines against the NCATS MIPE library collection: JIM1_ECACC cell viability assay (AID 1918964)
# Settings: JIM1 myeloma viability, CellTiter-Glo ATP luminescence, 48 h; series mostly up to 45.8 µM; viability (% of DMSO): at the top concentration
# From the text: PI: Beverly A. Mock Ph.D.
# Laboratory of Cancer Biology and Genetics,
# Center for Cancer Research, National Cancer Institute,
# National Institute of Health, Bethesda, Maryland
# Drug resistance and disease progression are common in multiple myeloma (MM) patients, underscoring the need for new therapeutic combinations. […] We hypothesized that effective combinations would reduce MYC expression and enhance p16 activity. […] These preclinical data identify potentially useful drug combinations for evaluation in drug-resistant MM and reveal potential mechanisms of combined drug sensitivity.
# Described herein is the primary MIPE qHTS used to cherrypick compounds. Validated compounds were then further tested for potential synergistic activiy.
# [1] Peat TJ, Gaikwad SM, Dubois W, Gyabaah-Kessie N, Zhang S, Gorjifard S, Phyo Z, Andres M, Hughitt VK, Simpson RM, Miller MA, Girvin AT, Taylor A, Williams D, D'Antonio N, Zhang Y, Rajagopalan A, Flietner E, Wilson K, Zhang X, Shinn P, Klumpp-Thomas C, McKnight C, Itkin Z, Chen L, Kazandijian D, Zhang J, Michalowski AM, Simmons JK, Keats J, Thomas CJ, Mock BA. Drug combinations identified by high-throughput screening promote cell cycle transition and upregulate Smad pathways in myeloma. Cancer Lett. 2023 Aug 1;568:216284. doi: 10.1016/j.canlet.2023.216284. Epub 2023 Jun 24. PMID: 37356470; PMCID: PMC10408729.
# SEQUENCE No. (e.g., 1, 2, 3, etc.); […] (e.g., Cells, Incubation, Reagent, etc.); VALUE and DESCRIPTION.
# 1; Cells; 5 uL; white, solid bottom 1536-well Greiner assay plate.
# 2; Compounds; 23 nL; Kalypsis pin tool (Wako USA) equipped with a 1536-well pin head to transfer to the assay plates.
# 3; Incubation; 48 hours; 37C incubation.
# 4; Reagent;5uL; CellTiter Glo (Promega).
# 5; Detector; 425V; Luminescence; Viewlux PerkinElmer.
# NOTES (numbers refer to Sequence numbers above)
# 1. The cell-based screening methods employed in this study were like those previously published. Briefly, the corresponding myeloma cell lines were screened in 1,536-well plates with 500 cells, 5-uL per well for inhibition of cell viability (assessed by measuring ATP levels with CellTiterGlo).
# 2. NCATS MIPE 4.0 library of approved and investigational drugs were added using the Kalypsis pin tool. Wells treated with DMSO only for 100% viability and media only wells for 0% viability were used as controls.
# 3. The assay plates were covered and incubated for 48 hours in a 37C, 5% CO2 incubator with controlled humidity.
# 4. After 48 hours, CellTilter-GloTM luminescent substrate mix (Promega) reagent was added to the assay plate and plates we incubated for 5 min at room temperature.
# 5. Signal was measured as median relative luminescence units on a ViewLux (PerkinElmer) multiplate reader.
# [1] Heske CM, Davis MI, Baumgart JT, Wilson K, Gormally MV, Chen L, Zhang X, Ceribelli M, Duveau DY, Guha R, Ferrer M, Arnaldez FI, Ji J, Tran HL, Zhang Y, Mendoza A, Helman LJ, Thomas CJ. Matrix Screen Identifies Synergistic Combination of PARP Inhibitors and Nicotinamide Phosphoribosyltransferase (NAMPT) Inhibitors in Ewing Sarcoma. Clin Cancer Res. 2017 Dec 1;23(23):7301-7311. doi: 10.1158/1078-0432.CCR-17-1121. Epub 2017 Sep 12. PMID: 28899971; PMCID: PMC6636827.
# Potency is read from the fitted curve at half-maximal effect.
Structure (SMILES),viability (% of DMSO) [%],Potency
Fc1ccc(C(OCCN2CCN(CCCc3ccccc3)CC2)c2ccc(F)cc2)cc1,126,–
CN(C)[C@@H]1C(=O)C(C(N)=O)=C(O)[C@@]2(O)C(=O)C3=C(O)c4c(O)cccc4[C@@](C)(O)[C@H]3C[C@@H]12,105,–
CC(O)(CS(=O)(=O)c1ccc(F)cc1)C(=O)Nc1ccc(C#N)c(C(F)(F)F)c1 (configuration not stated),–,4180 nM (active)
O=C(O)C(=O)c1cn(Cc2ccccc2)c2ccc(-c3ccc(OC(F)(F)F)cc3)cc12,92.1,–
O=C1CC[C@@]2(O)[C@H]3Cc4ccc(O)c5c4[C@@]2(CCN3CC2CC2)[C@H]1O5,114,–
CC1=C2C[C@@H]3[C@@H](CC=C4C[C@@H](O)CC[C@@]43C)[C@@H]2CC[C@]12O[C@H]1C[C@H](C)CN[C@H]1[C@H]2C,109,–
C=C(C)[C@H]1Cc2c(ccc3c2O[C@@H]2COc4cc(OC)c(OC)cc4[C@@H]2C3=O)O1,–,418 nM (active)
C[C@@H]1O[C@@H](O[C@H]2C[C@@H](O)[C@]3(CO)[C@H]4[C@H](O)C[C@]5(C)[C@@H](C6=CC(=O)OC6)CC[C@]5(O)[C@@H]4CC[C@]3(O)C2)[C@H](O)[C@H](O)[C@H]1O,–,13.2 nM (active)
CN1CCN(C(=O)O[C@H]2c3nccnc3C(=O)N2c2ccc(Cl)cn2)CC1,122,–
COC[C@H]1OC(=O)c2coc3c2[C@@]1(C)C1=C(C3=O)C2CCC(=O)[C@@]2(C)C[C@H]1OC(C)=O (some centres not stated),–,8330 nM (active)
C[C@@H]1[C@@H](CC(C[C@H]2O[C@@H]3O[C@]4(C)CC[C@@H]5[C@H](C)CC[C@@H]([C@H]2C)[C@@]35OO4)C[S+](=O)([O-])c2ccc(COC(=O)N(C)C)cc2)O[C@@H]2O[C@]3(C)CC[C@H]4[C@H](C)CC[C@@H]1[C@@]24OO3 (some centres not stated),–,66.2 nM (active)
CCCC(C)(COC(N)=O)COC(=O)NC(C)C (configuration not stated),129,–
CC(C)CC(N(C)C)C1(c2ccc(Cl)cc2)CCC1 (configuration not stated),85.4,–
Cn1cc(C2=C(c3cn(C4CCN(Cc5ccccn5)CC4)c4ccccc34)C(=O)NC2=O)c2ccccc21,–,1320 nM (active)
COc1ccc(C(CN(C)C)C2(O)CCCCC2)cc1 (configuration not stated),113,–
N[C@@H](Cc1ccc(N(CCCl)CCCl)cc1)C(=O)O,–,10500 nM (active)
CNCC(O)c1ccc(O)cc1 (configuration not stated),100,–
